Source: PubChem
The list is not random: actives were taken first. Their share in the collection is about 22%.
Pf growth 48h = P. falciparum growth inhibition at 48 hours (one generation); P. falciparum luciferase growth in erythrocytes, 48 h; Potency, µM (highest dose often 28.7 µM), actives largely listed as inhibitors; 310,000 tested, 5.9% active; AID 504832
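Here the parasites carry a stable luciferase gene and grow inside erythrocytes in Albumax-based RPMI medium with compound for one erythrocytic cycle. Activity is scored as loss of luminescent signal.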
LmPK inh = blocks Leishmania mexicana pyruvate kinase activity; Q27686; purified LmPK, Kinase-Glo ATP luminescence, 1 h; Potency, µM (highest dose often 57.5 µM), most hits filed as inhibitors; 290,000 tested, 0.37% active; AID 1721
Target sequence (Q27686 whole entry, looked up): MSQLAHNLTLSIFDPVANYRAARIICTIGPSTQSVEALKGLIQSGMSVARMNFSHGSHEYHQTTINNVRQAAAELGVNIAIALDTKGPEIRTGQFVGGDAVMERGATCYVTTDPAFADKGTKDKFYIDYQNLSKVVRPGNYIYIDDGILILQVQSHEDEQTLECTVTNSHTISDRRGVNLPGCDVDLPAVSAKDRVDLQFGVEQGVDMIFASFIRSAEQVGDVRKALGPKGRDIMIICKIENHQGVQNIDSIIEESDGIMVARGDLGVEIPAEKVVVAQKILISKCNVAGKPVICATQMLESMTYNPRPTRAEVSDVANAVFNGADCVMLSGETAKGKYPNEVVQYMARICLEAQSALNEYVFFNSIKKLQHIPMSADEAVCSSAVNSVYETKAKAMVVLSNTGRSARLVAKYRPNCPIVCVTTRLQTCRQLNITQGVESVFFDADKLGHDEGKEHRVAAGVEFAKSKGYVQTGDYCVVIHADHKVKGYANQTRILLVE
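In 50 mM imidazole pH 7.2 with 7 mM MgCl2, LmPK (0.1 nM) turned over PEP (0.5 mM) and ADP (0.1 mM) for 1 h at room temperature. Luciferase read-out of ATP.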
Shiga inhibitor = inhibitors of Shiga toxin in Vero cells; 290,000 tested, 9.2% active; AID 2315; Vero cells, Shiga toxin protein synthesis inhibition reporter; inhibition, % at 38.7 µM; in the data active = inhibition mostly above about 28%, no sharp cut-off; inactive = mostly below about 43%
CHX counter = affects cycloheximide protein synthesis inhibition readout, counter-screen; max response, %; 300,000 tested, 12% active; cell reporter, cycloheximide protein synthesis inhibition counterscreen; in the data active = max response mostly above about 13%, no sharp cut-off; inactive = mostly below about 14%; note: read at 38.3 µM for the half of the compounds with a filed dose
Pf growth 96h = inhibits malaria parasite growth, 96 h. P. falciparum luciferase reporter growth, 96 h. Potency, µM (top dose mostly 28.7 µM), actives largely listed as inhibitors. 320,000 tested, 6.9% active. AID 504834
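Readout is luminescence from an integrated firefly luciferase in P. falciparum. Red cells, 2% hematocrit and 0.05% parasitemia final, were cultured with compound through two parasite generations (96 hours) at 37 C, 5% CO2.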
Numbers stand for hits; n = inactive; u = inconclusive; x = not tested or not shown. Unless noted, calls come from the whole dose curve; as a rule, active = well fitted inhibition curve with a large enough effect; inconclusive = small, poorly fitted or top-dose-only effect, or another doubt; inactive = no such curve, though single readings can be large or run the other way.

SMILES	Pf growth 48h	LmPK inh	Shiga inhibitor	CHX counter	Pf growth 96h
Cc1ccc(S(=O)(=O)NCc2cccnc2)cc1C(=O)NC1CCCCC1	n	x	x	x	u
C/C(=N\NC(=O)c1cccc(S(=O)(=O)N2CCOCC2)c1)c1ccc(OCC(=O)N(C)C)cc1	n	x	x	x	n
Cc1ccc2cc3c(nc2c1)OCC3	n	n	47	32	n
CC(Cc1cccs1)NC(=S)Nc1ccccc1 (configuration not stated)	n	n	40	18	n
COc1ccc(OCC(O)CNC(=O)c2cccs2)cc1 (configuration not stated)	n	n	n	n	n
Cc1ccc(NC(=O)CSc2nc3ccccc3c(=O)n2CCCN2CCCCC2)cc1C	11.7µM	n	n	n	n
CC(=O)N/N=C(\C)c1ccc2c(c1)OCCO2	n	n	n	n	n
CCN1CCN(Cc2ccc(NC(=O)c3cc(NC(=O)c4cnn(-c5ccccc5)c4N)cc(OC)c3)cc2C(F)(F)F)CC1	1.9µM	n	n	n	0.83µM
OC(CNC1CCCCC1)COCCOc1ccc(Br)cc1 (configuration not stated)	10µM	n	n	n	12µM
CCOC(=O)N1CCN(C(=O)Cn2nc(C)n3nc(-c4ccccc4)cc3c2=O)CC1	n	n	n	n	n
COc1ccccc1NC(=O)CSc1nnc(-c2ccco2)n1N	n	n	n	n	n
CCOc1ccc(N2CC(=O)Nc3ccccc3NCC2=O)cc1	n	n	n	n	8.28µM
O=C(O)C1CCCC2CN3CCc4c([nH]c5ccccc45)C3C(O)C21 (configuration not stated)	n	n	n	n	u
CCCCc1c(O)n(-c2ccccc2)[nH]c1=O	x	x	n	n	x
COc1ccccc1OCCCC(=O)Nc1nnc(C2CCCO2)s1 (configuration not stated)	n	n	n	n	n
CC(Sc1nc2ccccc2[nH]1)C(=O)Nc1ccccc1F (configuration not stated)	n	n	n	n	n
CCNC(=S)N(Cc1ccccc1)Cc1nc2ccccc2c(=O)[nH]1	n	n	n	n	n
COC(=O)C1=NN(c2ccc(C)cc2)C2(S1)SC(C(C)=O)=C(C)N2c1ccccc1 (configuration not stated)	10µM	n	n	n	x
C1CNCCNCCCNCCNC1	n	n	n	n	n
OC12CCCCC1C(c1ccc3c(c1)OCO3)N(Cc1ccc(F)cc1)CC2 (configuration not stated)	13µM	n	n	n	9.3µM
Cc1[nH]c2ccccc2c1C(=O)/C=C\c1ccccc1Cl	n	n	24.0	35.9	n
Nc1ncc(-c2ccccc2)c(-c2ccc(OCc3ccccc3)cc2O)n1	12µM	n	n	n	u
CC(=O)NC12CC3CC(C1)CC(C(=O)OCC(=O)Nc1c(F)cccc1F)(C3)C2	u	x	x	x	6.6µM
Cc1cc2ncn(-c3ncnc4sc5c(c34)CCC(C)C5)c2cc1C (configuration not stated)	n	n	n	n	n
COc1ccc(CN2C[C@H](Cc3ccccc3)[C@@H](CC(=O)Nc3ccccc3)C2=O)cc1	u	n	n	n	u
SMILES	Pf growth 48h	LmPK inh	Shiga inhibitor	CHX counter	Pf growth 96h
COc1ccc(-c2nnc(SCc3ccc(C(=O)O)cc3)n2C)cc1OC	n	n	n	n	u
Cc1cccc(N(C(=O)Cn2nnc3ccccc32)C(C(=O)NC(C)(C)C)c2ccsc2)c1 (configuration not stated)	10µM	n	n	n	3.3µM
Cc1ccc(C(=O)NNC(=S)Nc2cccc3ccccc23)s1	n	n	67	30	n
COc1ccccc1NC(=S)NCCc1ccccc1	n	n	n	n	u
Cc1ccc(Cl)cc1NC(=S)Nn1cnnc1	n	n	n	n	2.6µM
CSC(=CC(=O)c1ccccc1)SC	n	n	65.9	25.1	n
COc1cc(/C=C/C(=O)OC(C)C(=O)NC2CCCCC2C)cc(Cl)c1OC (configuration not stated)	u	x	x	x	n
Cc1ccc(NC(=O)CCc2c(C)nn(-c3ccc(N4CCCCC4)nn3)c2C)cc1F	n	n	71	41	n
O=C(CSc1nc2ccc(Cl)cc2[nH]1)NCCc1ccc(Cl)cc1	n	n	n	37	n
O=C(OCC(=O)N1CCOCC1)c1ccc(O)cc1	n	n	n	n	n
Cc1cc(C)nc(NC(=O)/C=C/c2cccs2)c1	n	n	n	n	n
Cc1cc(C)c(NC(=S)NC(NC(=O)c2ccccc2)C(Cl)(Cl)Cl)c(C)c1 (configuration not stated)	3.3µM	n	n	n	n
CC(C)=CCCC(C)NC(=O)NC1CCCCC1 (configuration not stated)	n	n	n	22.6	n
Cn1c(CSc2nc3ccccc3s2)n[nH]c1=S	n	n	n	15.0	n
Cc1ccccc1CC(=O)Nc1ccc(S(=O)(=O)N2CCOCC2)cc1	n	n	n	n	n
CCC(=O)NC(=S)Nc1ccc(NC(=O)c2cccc([N+](=O)[O-])c2C)cc1	n	n	n	n	n
COc1ccccc1NC(=O)c1cnc(SCC(=O)NCC2CCCO2)n(C)c1=O (configuration not stated)	u	x	x	x	n
COc1ccc(CC(=O)O/N=C(\N)c2ccccc2)cc1OC	x	n	42	38	n
CNc1cc([N+](=O)[O-])ccc1N/C=C/C(=O)c1ccc2c(c1)OCO2	n	n	124	76	n
NS(=O)(=O)c1cccc(NC(=S)NC(=O)C23CC4CC(CC(C4)C2)C3)c1	n	n	66	23	n
COCCNC(=O)C1CCCN(S(=O)(=O)c2cccc3nsnc23)C1 (configuration not stated)	n	n	n	n	u
COc1ccccc1C(=O)C1CCCN(C(=O)c2ccco2)C1 (configuration not stated)	n	n	n	n	u
CC(C)CCc1noc(CN2CCN(CC(=O)NC(C)C)CC2)n1	n	n	n	n	n
COc1cccc(C(=O)COc2ccc3ccc(=O)oc3c2)c1	n	n	n	n	n
Cc1c(CCOC(=O)CC23CC4CC(CC(C4)C2)C3)sc[n+]1CC(=O)c1ccccc1	13µM	n	n	n	n
